PubChem BioAssay AID651610 (Broad Institute, 2012)
In all, about 360,000 compounds went through this assay and about 3,900 (1.1%) were called active. The sample as a whole holds a higher share of actives than the screen did. A number with no mark means an inactive call.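 Rule for the calls: active = mean replicate inhibition score of at least 50 and every replicate individually at or above 50; inconclusive = only one of the two criteria met; inactive = mean below 50 and not all replicates reaching 50.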

Assay: blockers of JRFL envelope-mediated fusion – HeLa-JRFL effector, CEM21 target cells, luciferase, primary screen (AID 651610);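 note: 0% = plate neutral controls and 100% = maraviroc near 300 nM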
Details: HeLa-JRFL Env/CEM21 cell fusion, hits give high values; at 16.7 µM unless noted

SMILES | inhibition
CC1(C)OC(=O)C2=C(CC(CCc3ccccc3)OC2c2ccc(Cl)cc2)O1 (stereo not given) | -17.2% [at 12.3 µM]
Cn1c(Cc2cccc3ccccc23)nnc1SCC(=O)N1CCN(c2cccc(Cl)c2)CC1 | 94.5% [at 12.3 µM] (active)
Cc1ccc(S(=O)(=O)N[C@@H]2CC[C@@H](CC(=O)O)O[C@@H]2CO)cc1 | 7.43%
O=C(NCC(F)(F)F)[C@H]1[C@H](CO)[C@H]2Cn3c(ccc(-c4ccncc4)c3=O)[C@H]2N1Cc1ccncc1 | -9.96%
CC(C)(C)NCc1cc(Br)ccc1OC1CCCC1 | 14.4% [at 12.3 µM]
CC(C)CC(COCc1ccc(Cl)cc1)N1CCN(C(=O)c2ccc(C(F)(F)F)cc2)CCC1=O (stereo not given) | 65.7% [at 12.3 µM] (active)
CC1(Cc2cccc(C#N)c2)C(=O)Nc2ccc(-c3cccc(C(F)(F)F)c3)cc21 (stereo not given) | 76.4% [at 12.3 µM] (active)
COc1cccc(S(=O)(=O)Nc2ccc3c(c2)[C@@H]2C[C@H](CC(=O)NC4CCCCC4)O[C@H](CO)[C@@H]2O3)c1 | -12.8%
C[C@@H]1CN([C@H](C)CO)S(=O)(=O)c2ccc(Br)cc2O[C@@H]1CN(C)Cc1cncnc1 | -25.8%
COc1ccc(NC(=O)c2oc3ccc(S(=O)(=O)N4CCOCC4)cc3c2C)cc1 | 6.27% [at 12.3 µM]
Cc1ccc(S(=O)(=O)N2CCC(C(=O)N3CCCCCCC3)CC2)cc1 | -2.71% [at 12.3 µM]
COc1cccc(S(=O)(=O)Nc2ccc3c(c2)[C@@H]2C[C@@H](CC(=O)NC4CCCCC4)O[C@H](CO)[C@@H]2O3)c1 | -5.43%
CC1=C(C(=O)N2CCOCC2)CC(CC(=O)NCC2CCCCC2)C(=O)N1Cc1ccc(F)cc1 (stereo not given) | 6.87% [at 12.3 µM]
COc1ccc(C(C)(C)C)cc1NC(=O)CN(C)C1=NS(=O)(=O)c2ccccc21 | 64.3% [at 12.3 µM] (active)
Clc1ccc(C2CC(c3cccs3)n3ncnc3N2)cc1Cl (stereo not given) | 91.8% [at 12.3 µM] (active)
COc1ccc(NC(=O)Nc2ccc3c(c2)C(=O)N([C@H](C)CO)C[C@H](C)[C@@H](CN(C)Cc2ccc(C(=O)O)cc2)OCCCC[C@H](C)O3)cc1 | -1.91%
O=C(Cc1ccncc1)NCC[C@H]1CC[C@H](NC(=O)C2CC2)[C@H](CO)O1 | 4.94%
N#C[C@H]1[C@@H](c2ccc(C3=CCCCC3)cc2)[C@@H](CO)N1C(=O)NC1CCCCC1 | 0.133%
NCC[C@@H]1CC[C@@H](NC(=O)C2CCCC2)[C@H](CO)O1 | -16.5%
O=C(C[C@@H]1C=C[C@H](NC(=O)Nc2ccc(C(F)(F)F)cc2)[C@H](CO)O1)NCc1cccc(F)c1 | 9.04%
O=C(Cc1ncc(C(F)(F)F)cc1Cl)Nc1cccc(Br)c1 | -3.53% [at 12.3 µM]
CCC(=O)N(C)C(c1ccccc1Cl)c1nnnn1-c1c(C)cccc1C (stereo not given) | 68.5% [at 12.3 µM] (active)

SMILES | inhibition
CNC[C@H]1Oc2cc(-c3cccnc3)ccc2S(=O)(=O)N([C@@H](C)CO)C[C@H]1C | -16.2%
CC[C@]1(C(=O)OC)[C@H]2C(=O)N(Cc3ccccc3)C(=O)[C@H]2[C@H]2CN=C(SCc3ccc(C#N)cc3)N21 | 87.6% [at 12.3 µM] (active)
COCCNC(=O)CSc1nc2sccc2c(=O)n1-c1ccccc1 | -8.5% [at 12.3 µM]
Cc1ccc(S(=O)(=O)NCC[C@@H]2CC[C@H](NC(=O)c3ccccn3)[C@H](CO)O2)cc1 | -12.9%
CC1CCCCN1S(=O)(=O)c1ccc(S(=O)(=O)N(CC(=O)Nc2ccccc2)Cc2cccs2)cc1 (stereo not given) | 20% [at 12.3 µM]
CCCN(C)C[C@H]1OCCCC[C@@H](C)Oc2ccc(NC(=O)Nc3ccc(F)cc3)cc2C(=O)N([C@@H](C)CO)C[C@H]1C | -12.4%
O=C(C[C@@H]1CC[C@H](NC(=O)Nc2cc(F)ccc2F)[C@H](CO)O1)NCc1ccncn1 | 1.2%
CCCCn1c(SCC(=O)N2CCOCC2)nc2c1c(=O)n(C)c(=O)n2C | -4.99% [at 12.3 µM]
O=C(Cc1ccc(-n2c(=O)c3sccc3n(Cc3ccc(F)cc3)c2=O)cc1)NCc1ccco1 | 0.234% [at 12.3 µM]
O=C(c1ccc(C(F)(F)F)cc1)N1CCC(=O)N([C@H](COCc2ccccc2)Cc2ccccc2)CC1 | -5.07% [at 12.3 µM]
C[C@@H]1CCCCO[C@H](CN(C)Cc2ccc(C(F)(F)F)cc2)[C@H](C)CN([C@@H](C)CO)C(=O)c2cc(N(C)C)ccc2O1 | 6.26%
COC(=O)C1=C(C)N(Cc2ccccc2C(F)(F)F)C(=NCc2ccc(C(F)(F)F)cc2)NC1c1ccc(F)cc1 (stereo not given) | 5.73% [at 12.3 µM]
C[C@@H]1CCCCO[C@@H](CN(C)Cc2ccc3c(c2)OCO3)[C@@H](C)CN([C@@H](C)CO)C(=O)c2cc(NC(=O)C3CCCCC3)ccc2O1 | -19.5%
N#C[C@@H]1[C@@H](c2ccc(-c3ccccc3F)cc2)[C@@H](CO)N1C(=O)C1CC1 | -18.6%
CCOc1ccc(N2C(=O)CC(N(CCc3ccc(OC)c(OC)c3)C(=S)Nc3ccccc3)C2=O)cc1 (stereo not given) | 58.4% [at 12.3 µM] (active)
C[C@H]1CN([C@@H](C)CO)C(=O)Cc2cc(NC(=O)NC3CCCCC3)ccc2O[C@H]1CN(C)S(=O)(=O)c1cccs1 | 56.2% (active)
CCCCNc1nc2c(c(=O)n(C)c(=O)n2C)n1Cc1cccc(OC)c1 | 88.5% [at 12.3 µM] (active)
Cc1ccc(Cc2c(-c3ccc(Cl)cc3)nc3c4ccccc4ccn23)cc1 | 0.563% [at 12.3 µM]
COc1ccc(N(CC(=O)Nc2cccc3ccccc23)S(C)(=O)=O)c(OC)c1 | 4.71% [at 12.3 µM]
CNC(=O)c1ccsc1NC(=O)c1ccc(S(=O)(=O)N2CCOCC2)cc1 | -27.2% [at 12.3 µM]
CCOC(=O)c1c(NC(=O)C2(C)Cc3ccccc3C(=O)O2)sc2c1CCCC2 (stereo not given) | 14.6% [at 12.3 µM]
CCCCn1c(SCC(=O)NCCc2ccc(OC)c(OC)c2)nc2c1c(=O)n(C)c(=O)n2C | 114% [at 12.3 µM] (active)

SMILES | inhibition
CCc1ccc(CN(C)C(=O)CCc2nnc(-c3ccc(-c4ccccc4)cc3)o2)nc1 | 55.8% [at 12.3 µM] (active)
CN(C)c1ccc2c(c1)[C@@H]1C[C@@H](CC(=O)NCc3ccccn3)O[C@H](CO)[C@@H]1O2 | 6.38%
O=C(C[C@@H]1C[C@H]2c3cc(NS(=O)(=O)c4ccc(F)cc4)ccc3O[C@H]2[C@@H](CO)O1)NCc1ccccc1F | 56.4% (active)
CCN1C(=O)[C@@H]2[C@@H](c3ccc(-c4ccccc4)cc3)N3CCCC[C@@]3(C(=O)OC)[C@@H]2C1=O | -3.15% [at 12.3 µM]
Cc1ccc(S(=O)(=O)Nc2ccc3c(c2)C(=O)N([C@H](C)CO)C[C@@H](C)[C@@H](CN(C)S(C)(=O)=O)OCCCC[C@@H](C)O3)cc1 | -1.67%
COc1ccccc1S(=O)(=O)Nc1ccc2c(c1)C(=O)N(C)C[C@@H](OC)[C@@H](C)CN[C@@H](C)CO2 | 61.2% (active)
CCC(C(=O)NC(C)(C)C)n1c(-c2ccccc2)nc2ccccc21 (stereo not given) | -10.4% [at 12.3 µM]
C[C@H](CO)N1C[C@H](C)[C@H](CN(C)CC2CCCCC2)Oc2c(NC(=O)c3cnccn3)cccc2C1=O | -9.66%
C[C@H]1CN([C@@H](C)CO)C(=O)c2cc(NC(=O)Nc3cccc4ccccc34)ccc2O[C@@H]1CN(C)C | 3.97%
C[C@@H]1CN([C@@H](C)CO)S(=O)(=O)c2ccc(C#CC3(O)CCCC3)cc2O[C@H]1CN(C)C(=O)c1ccncc1 | -22.7%
CNC[C@H]1Oc2cc(-c3ccc(OC)cc3)ccc2S(=O)(=O)N([C@H](C)CO)C[C@@H]1C | 1.64%
CN(C)CCCNC(=O)C[C@@H]1C=C[C@H](NC(=O)Cc2cccnc2)[C@H](CO)O1 | 12.3%
CCNC(=O)N(CC)C[C@H]1N[C@@](CC)(C(=O)OC)[C@H]2C(=O)N(Cc3ccccc3)C(=O)[C@@H]12 | -2.99% [at 12.3 µM]
COc1ccc(-c2nn(C)c(=O)c3ccccc23)cc1CNC(=O)C1CCCCC1 | 23.3% [at 12.3 µM]
Cc1noc(C)c1NC(=O)Nc1ccc2c(c1)C(=O)N([C@H](C)CO)C[C@@H](C)[C@H](CN(C)S(=O)(=O)c1ccc(Cl)cc1)OCCCC[C@H](C)O2 | -20.3%
Cc1ccccc1S(=O)(=O)NCC[C@@H]1CC[C@H](NC(=O)C2CC2)[C@@H](CO)O1 | 0.439%
CCCN(C)C[C@@H]1Oc2cc(-c3cccc(C#N)c3)ccc2S(=O)(=O)N([C@@H](C)CO)C[C@@H]1C | 1.91%
COc1ccccc1-c1cnc2c(c1)C(=O)N([C@@H](C)CO)C[C@H](C)[C@H](CN(C)C(=O)c1ccncc1)O2 | 2.54%
C[C@H]1CCCCO[C@@H](CN(C)C(=O)Nc2ccccc2)[C@@H](C)CN([C@@H](C)CO)C(=O)c2cc(NC(=O)Nc3ccc(F)cc3)ccc2O1 | -14%
CCN1C(=O)[C@@H]2[C@@H](c3ccc(-c4ccc(OC)cc4)c(OC)c3)N3CCC[C@@]3(C(=O)OC)[C@@H]2C1=O | -5% [at 12.3 µM]
CC(C)NC(=O)N(C)C[C@H]1Oc2ncc(-c3cccc(C#N)c3)cc2C(=O)N([C@@H](C)CO)C[C@H]1C | 8.57%
